# Source: PubChem BioAssay (National Center for Advancing Translational Sciences (NCATS))
# The list is not random: actives were taken first. Their share in the collection is about 13%.
# CHX counter – affects cycloheximide protein synthesis inhibition readout, counter-screen; cell reporter, cycloheximide protein synthesis inhibition counterscreen; max response, %; 12% of 300,000 active; in the data active = max response mostly above about 13%, no sharp cut-off; inactive = mostly below about 14%; note: read at 38.3 µM for the half of the compounds with a filed dose; 0% is about no effect
# Shiga toxin inh – blocks Shiga toxin action in Vero cells | Vero cells, Shiga toxin protein synthesis inhibition reporter | inhibition, % at 38.7 µM | 9.2% of 290,000 active; in the data active = inhibition mostly above about 28%, no sharp cut-off; inactive = mostly below about 43%; note: 0% is about no effect
# Marburg entry inh – blocks Marburg virus binding to or entry into cells | Potency, µM (top dose mostly 37.8 µM), without a hit: top-dose activity change, negative = inhibition, most hits filed as inhibitors | Marburg virus pseudotyped entry inhibition, cell reporter | 1.8% of 300,000 active; calls by dose curve; tested in HEK293 cells; note: potency is the fitted concentration of half-maximal effect; % is set by controls: 0 for no effect and ±100 for the full control effect
# HCV inhibitor – HCV inhibition; Huh7.5.1 HCVcc-Cre infection, luciferase reporter, 44 h; Potency, µM (highest dose often 41.8 µM), for inactives: top-dose activity change, negative = inhibition, most hits filed as inhibitors; 3.4% of 340,000 active; AID 651820; active = well fitted inhibition curve with a large enough effect; inconclusive = small, poorly fitted or top-dose-only effect, or another doubt; inactive = no such curve, though single readings can be large or run the other way; note: potency is the fitted concentration of half-maximal effect; % is set by controls: 0 for no effect and ±100 for the full control effect
#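 Infectious HCV cell culture screen: compound-treated cells (1,000/well, pre-plated 4 h) are infected with HCVcc-Cre at roughly 0.5 moi and grown 44 h. Infection is quantified by luciferase signal after 15 min substrate incubation at room temperature.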
# FMDV antiviral – foot and mouth disease virus antiviral activity; AID 1159524; Potency, µM (doses to about 57.9 µM), for inactives: at the highest dose activity change, negative = inhibition, hits mostly inhibitors; FMDV antiviral cell-based qHTS; 1.2% of 410,000 active; calls by dose curve; tested in HEK293T cells; note: read-out not given here; potency is the fitted concentration of half-maximal effect; % is set by controls: 0 for no effect and ±100 for the full control effect; nearly all actives have a fitted effect of over 45% in size
# LASV entry inh – inhibitors of Lassa virus binding or cell entry; Lassa virus pseudotype entry inhibition, cell reporter; Potency, µM (top dose mostly 37.9 µM), for the others: at the top dose activity change, negative = inhibition, most hits filed as inhibitors; 1.2% of 300,000 active; AID 540256; calls by dose curve; tested in HEK293 cells; note: potency is the fitted concentration of half-maximal effect; % is set by controls: 0 for no effect and ±100 for the full control effect; nearly all actives have a fitted effect of over 50% in size
# Active calls of the source: *; u = inconclusive; x = no result shown; [ ] = dose if it differs, or a comment.
SMILES,CHX counter,Shiga toxin inh,Marburg entry inh,HCV inhibitor,FMDV antiviral,LASV entry inh
COc1ccccc1OC1=NS(=O)(=O)c2ccccc21,12,-15,6%,22%,40µM*,11%
CCCC1=C(C(=O)OCC)C2(C(=O)Nc3ccc(C)cc32)C(C#N)=C(N)O1 (centres undefined),5,-2,-14%,27%,-11%,3%
O=C(Nc1ccncc1)c1ccc(-c2ccccc2)cc1,36*,121*,x,10µM*,-17%,x
Cc1ccc2cccc(S(=O)(=O)n3nc(C)cc3C)c2n1,-1,-10,-23%,u,14%,-15%
COc1ccc(N2CCN(CCCNC(=O)c3ccc4nc(CCc5ccccc5)oc4c3)CC2)cc1,x,x,x,x,u,10µM*
O=C(NC1CCCCC1)c1ccc(CNc2ccccc2)o1,1,-3,3%,-2%,1%,-7%
CCOC(=O)N1CCN(C(=O)c2cc(-c3ccc(OCC)cc3)nc3ccccc23)CC1,37*,66*,u,u,-5%,4.6µM*
CCN1CCCC1CN(Cc1cc2ccc(C)cc2[nH]c1=O)C(=S)Nc1ccc(OC)cc1 (centres undefined),1,-11,5%,-20%,-16%,u
CCN1CCCC1CN(Cc1cc2ccc(C)cc2[nH]c1=O)C(=S)Nc1cccc(OC)c1 (centres undefined),-2,-13,10µM*,u,0%,u
CC(=O)Nc1ccc(/C(C)=N/NS(=O)(=O)c2ccc(C)cc2)cc1,16,35,19%,17%,67%,-27%
Cc1cc(/C=C2\C(=O)NC(=O)N(c3ccc(Cl)cc3)C2=O)c(C)n1-c1cccc(C(=O)O)c1,-4,-8,x,18%,-2%,x
CCc1ccccc1OCCCCCNCCO,-2,-9,u,u,-19%,1%
OC(c1ccccc1)c1ncc(-c2ccccc2Cl)[nH]1 (centres undefined),x,x,x,x,94%,x
O=C(C[n+]1ccc(C(=O)c2ccccc2)cc1)Nc1ccc(C(F)(F)F)cc1,10,-9,u,2µM*,-6%,15%[46.1 µM]
COc1ccc(-n2nc(C(=O)Nc3ccc(C)cn3)c3c4ccccc4n(C)c3c2=O)cc1,x,x,-2%[46.1 µM],x,-12%,u
Cc1ccc(N2CC(c3nc4ccccc4n3C)CC2=O)cc1C (centres undefined),0,-8,x,-1%,-19%,x
CC1=C(C(=O)Nc2ccccc2C)C2(CCCC2)C(C(N)=O)C(=O)N1 (centres undefined),-1,20,10%,6%,-9%,-30%[14.3 µM]
CC(=O)c1ccc(NC(=O)C(C)OC(=O)c2ccc(NS(=O)(=O)c3ccc(F)c(F)c3)cc2)cc1 (centres undefined),10,-6,-9%,13µM*,-6%,11%
CC(NC(=O)Cc1ccsc1)c1ccc(F)cc1 (centres undefined),-2,-5,9%[46.1 µM],14%,12%,-14%
O=C(Nc1nnc(-c2ccccc2)s1)c1ccc(Cl)c(S(=O)(=O)N2CCOCC2)c1,-4,-13,x,x,x,x
CC[C@]12c3[nH]c4cc(-c5ccco5)ccc4c3CCN1C(=O)[C@@H](CC(=O)NCCN1CCOCC1)C[C@@H]2C(=O)N1CCN(C(=O)c2ccco2)CC1,x,x,x,5%,-19%,x
CC(=O)N(C)Cc1ccc(C(=O)CCl)cc1,26*,42,-1%[46.1 µM],u,u,-9%
CCC[C@H](NC(=O)[C@H](Cc1ccc(O[S+](=O)([O-])O)cc1)NC(=O)OC(C)(C)C)C(=O)NCC(=O)N[C@@H](Cc1c[nH]c2ccccc12)C(=O)N[C@@H](CCC)C(=O)N[C@@H](CC(=O)OCCc1ccccc1)C(=O)O,-7,-10,x,x,x,x
Cc1ccc(NC(=O)C2CCN(C(=O)[C@@H]3Cc4ccccc4CN3)CC2)c(C)c1,14*,-11,x,0%,4%,x
CCOc1ccccc1N1CCN(C(=O)c2ccccc2)CC1,1,-5,0%,7%,-12%,11%
SMILES,CHX counter,Shiga toxin inh,Marburg entry inh,HCV inhibitor,FMDV antiviral,LASV entry inh
CSc1nc(N)nc(-c2cccs2)c1C#N,13,17,u,u,-8%,2%
CC(C)(C)c1cc([N+](=O)[O-])cc(C(C)(C)C)c1O,2,25,6.5µM*,10µM*,u,16µM*
CCCC(=O)Nc1sc2c(c1C#N)CCCC2,33*,74*,3%[46.1 µM],u,20%,1%
COc1ccc(NC(=O)Cc2ccccc2)cn1,0,47,6%[46.1 µM],16%,14%,u
CN(CC(=O)Nc1ccc(S(=O)(=O)N2CCCC2)cc1)Cc1ccc(Cl)cc1,2,-3,u,u,-11%,u
CCOC(=O)Cn1nnc(-c2cccc(OC)c2)n1,43*,109*,9%,u,x,6%
CC(C)CC(NC(=O)C1CCC(C)CC1)C(=O)NCc1cccnc1 (centres undefined),-5,-6,-1%,8%,2%,15%
CCCCSc1nsc(NC(C)=O)n1,43*,171*,-7%,1%,19%,6%
CCc1ccc(Nc2nnc(SCC(=O)N(C)CC(=O)Nc3ccccc3CC)s2)cc1,28*,26,u,u,-1%,u
COc1ccc(C(=O)CC(=O)c2ccc(C(C)(C)C)cc2)cc1,x,x,x,u,0%,x
COC(=O)CCC(=O)Nc1sc2c(c1C#N)CCCC2,22,-8,14%,-5%,-18%,-7%
COC(=O)[C@H](C)NC(=O)c1cc2c(cn1)[nH]c1ccccc12,15*,24,21%[46.1 µM],-5%,0%,6%[46.1 µM]
COc1ccc(OC)c(NC(=O)c2cc(S(=O)(=O)NCc3ccco3)ccc2F)c1,47*,58*,u,25µM*,24%,-16%
Cc1ccc(Nc2nc(C(=O)N3CCC(C(=O)NCc4ccccc4)CC3)cs2)cc1,19*,35*,-10%[46.1 µM],u,-7%,x
Cc1cc(C)c2c(ccc3cccc[n+]32)c1,x,x,u,1µM*,u,-19%
O=C(C[C@@H]1C/C=C/CC[C@H](Cc2ccc(F)cc2)C(=O)OCCNC1=O)N[C@H](CO)Cc1ccccc1,x,x,x,10µM*,-27%,x
Cc1ccc2oc3nc(C)c(C(=O)O)cc3c(=O)c2c1,41*,35,18%,6%,23%,u
O=C(NCCc1c[nH]c2ccccc12)c1cncc(Br)c1,12,23,5%,-23%,-5%,2%
O=C(Nc1ccccc1)c1ccc2c(c1)CCN2S(=O)(=O)c1ccccc1,12,-4,x,u,7%,x
CC(C)C(c1nnnn1CC1CCCO1)N1CCN(C2CCCC2)CC1 (centres undefined),-5,-12,1%,6%,3%,15%
CC(OC(=O)c1snc(C(=O)NC2CCCCC2)c1N)C(=O)NC(C)(C)C (centres undefined),-2,4,u,u,u,u
CCCCOc1ncnc2c1[nH]c1ccc(OCC)cc12,12,9,13%,11%,20%,-9%
CCOc1ccc(C2c3[nH]c4ccccc4c3CCN2C(=O)CCc2ccccc2)cc1 (centres undefined),x,x,x,x,2%,u
